Compounds without any hit were thinned out: in the full panel of roughly 79,000, 15% have a hit. Cut-off read from the data, not from the text of the source: active = growth inhibition above about 70%; inactive = the rest.
Experiments:
[1] = NCI Yeast Anticancer Drug Screen. Data for the rad50 strain (AID 155);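 note: 0% = growth of vehicle-only cultures of the same strain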; conditions: S. cerevisiae rad50 strain growth inhibition; at 50.0 µM; hits give high values
Method in brief: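 Inhibition values express reduced yeast growth in compound-treated cultures relative to vehicle-treated controls.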

[2] = NCI Yeast Anticancer Drug Screen. Data for the mec2-1 strain (AID 157); conditions: S. cerevisiae mec2-1 strain, at 50.0 µM, hits give high values
Method in brief: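 Strain: mec2-1 (DNA repair/cell cycle alteration). Compound exposure, then growth measured; inhibition expressed relative to vehicle.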

[3] = NCI Yeast Anticancer Drug Screen. Data for the sgs1 mgt1 strain (AID 161);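 note: 0% = growth of cultures given vehicle only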; conditions: S. cerevisiae sgs1 mgt1 strain, at 50.0 µM, hits give high values
Method in brief: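 Genetically altered yeast, compound exposure, growth inhibition relative to vehicle.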

[4] = NCI Yeast Anticancer Drug Screen. Data for the cln2 rad14 strain (AID 165);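 note: 0% = growth equal to vehicle treated cultures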; conditions: S. cerevisiae cln2 rad14 strain, at 50.0 µM, hits give high values
Method in brief: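 Compounds are applied to the cln2 rad14 yeast strain, and growth is then compared with that of vehicle-treated cultures to give inhibition.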

[5] = NCI Yeast Anticancer Drug Screen. Data for the bub3 strain (AID 167); conditions: S. cerevisiae bub3 mutant strain, at 50.0 µM, hits give high values
Method in brief: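 Steps: expose the mutant yeast strain to compound; grow alongside vehicle-treated cultures; measure growth; express inhibition against the vehicle cultures.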

[6] = NCI Yeast Anticancer Drug Screen. Data for the mlh1 rad18 strain (AID 175); conditions: S. cerevisiae mlh1 rad18 strain growth inhibition; at 50.0 µM; hits give high values
Method in brief: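 Read-out is yeast growth inhibition, calculated against vehicle-only controls. The compound was applied to a strain engineered with DNA damage repair alterations.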

Measured: growth inhibition

COc1ccc(N=Nc2ccccc2)cc1
inactive: [1] 3% | [2] 3.8% | [3] -5.6% | [4] -10.6% | [5] -11.8% | [6] -4.95%

COC(=O)CC1(C(=O)OC)Oc2ccc(Br)cc2C(=O)N1c1ccc(Br)cc1Cl (stereo unspecified)
inactive: [1] 26.9% | [2] -16.4% | [3] 24.6% | [4] 15.2% | [5] 19.4% | [6] 27.7%

O=C(O)CCC(C(=O)O)N(Cc1ccccc1)Cc1ccccc1 (stereo unspecified)
inactive: [1] 11.4% | [2] -0.4% | [3] -1.45% | [4] 1% | [5] 7.75% | [6] 5.9%

O=C(CNc1ccc(Cl)cc1Cl)NC1C=Cc2ccc(S(=O)(=O)Nc3ccc(Cl)cc3Cl)cc2C1=O (stereo unspecified)
inactive: [1] 34.5% | [2] 20.4% | [3] 44% | [4] 14.2% | [5] 29.1% | [6] 33.1%

COc1cc(CNc2nc3ccccc3nc2C(=O)O)cc(OC)c1OC
inactive: [1] 10.3% | [2] 3.05% | [3] -8.75% | [4] 5.1% | [5] -2.15% | [6] -0.4%

CC(=O)Oc1c(C)cc2c(c1C)C(C)CN2C(C)=O (stereo unspecified)
inactive: [1] 3.95% | [2] -33.8% | [3] -24.6% | [4] -18.9% | [5] -22.4% | [6] -10.6%

COc1cc(C(=O)N=Nc2c(O)[nH]c3ccc(Br)cc23)cc(OC)c1OC
inactive: [1] 3.55% | [2] -16.6% | [3] -7.1% | [4] -1.9% | [5] 2% | [6] -3.1%

CCCCCCCCCCCCCCCCc1c(C(=O)OC)[nH]c(=S)[nH]c1=O
inactive: [1] -49% | [2] -18.2% | [3] -21.9% | [4] -2.8% | [5] -29.1% | [6] -11.3%

CN(C)CCCSc1nc2ccccc2[nH]1
inactive: [1] -7.85% | [2] -13.8% | [3] -20.6% | [4] 0.75% | [5] 7.1% | [6] -6.6%

Cn1c(=O)n(C2OC(CO)C(O)C2O)c2ncnc(N)c21 (stereo unspecified)
inactive: [1] 8.9% | [2] 0.55% | [3] -5.8% | [4] -43.1% | [5] -2.9% | [6] 4.65%

COc1ccc(/C(=N/N)c2ccccc2)cc1
inactive: [1] 3.6% | [2] -40.5% | [3] -23.6% | [4] -42.4% | [5] -18.8% | [6] -2.15%

CN(C)CCCN1c2ccccc2Sc2ccc3ccccc3c21
inactive: [1] -0.35% | [2] -3.45% | [3] -43% | [4] -25.9% | [5] 8.95% | [6] 14.8%

Cc1ccc([N+](=O)[O-])c2c(NCCNC(=O)Cn3ccnc3[N+](=O)[O-])ccnc12
inactive: [1] 15.8% | [2] 4.3% | [3] 8.25% | [4] -0.7% | [5] 16.4% | [6] 12.3%

CCC(O)C(C)[N+](=O)[O-] (stereo unspecified)
inactive: [1] 28% | [2] -1.85% | [3] 7.45% | [4] 6% | [5] 1.75% | [6] 3.75%

COc1ccccc1C1OC2=C(Nc3ccc([N+](=O)[O-])cc3N2)C1=O (stereo unspecified)
inactive: [1] 12.2% | [2] 10.4% | [3] 27.9% | [4] 16.6% | [5] 16.9% | [6] 28.1%

[CH2+][B-]1(C)n2cc(Br)c[n+]2[B-](C)(C)[n+]2cc(Br)cn21
inactive: [1] 16.2% | [2] 16.8% | [3] 8.05% | [4] 9.8% | [5] 7.1% | [6] 22.6%

C=C(Cl)C(=C)CCC(Cl)C(C)(C)Cl (stereo unspecified)
inactive: [1] 12.6% | [2] 9.4% | [3] -13.7% | [4] 2.5% | [5] -16.8% | [6] -8.4%

CC12CCC3C(CCC4CC(O)(C(=O)O)CC43C)C1CCC2O (stereo unspecified)
inactive: [1] -16.9% | [2] -3.05% | [3] -19.9% | [4] 5.15% | [5] -7.55% | [6] -19.3%

COc1ccc(Cc2ccccc2C(=O)c2ccc(OC)cc2)cc1
inactive: [1] -14.7% | [2] -13.8% | [3] 0.05% | [4] -4.65% | [5] 4.6% | [6] -14.8%

O=C(O)CC(C(=O)O)c1ccccc1[N+](=O)[O-] (stereo unspecified)
inactive: [1] -26.9% | [2] -3.8% | [3] -24.2% | [4] -32.5% | [5] -1.1% | [6] -7.8%

CC(=O)O[C@H]1CC[C@@]2(C)[C@@H](CC[C@@H]3[C@@H]2CC(=O)[C@@]2(C)[C@H]3C[C@@H]3CC(C)=CC(=O)[C@@H]32)C1
inactive: [1] 48.2% | [2] -7.55% | [3] 28.6% | [4] -20.6% | [5] -34.9% | [6] 28%

N#Cc1c(C#N)c(-c2cccc([N+](=O)[O-])c2)n(-c2ccccc2)c1N
inactive: [1] 15.9% | [2] 15.5% | [3] -35.6% | [4] 2.15% | [5] -16.6% | [6] -16.5%

CCC(C)SC1=NC(N)=NC2=NC=NC21 (stereo unspecified)
inactive: [1] -11.6% | [2] -2.85% | [3] -9.3% | [4] -21.8% | [5] 6.05% | [6] 4.25%

CCOc1ccccc1C(=O)O
inactive: [1] 13.2% | [2] 6% | [3] 14.2% | [4] 11.4% | [5] -12.1% | [6] 11.4%

OCC12CCCC(OC1)O2 (stereo unspecified)
inactive: [1] -8.6% | [2] -14.7% | [3] -25.9% | [4] 0.2% | [5] 13.8% | [6] -4.65%

COC(=N)CCCl
inactive: [1] -1.3% | [2] -3.95% | [3] 10.8% | [4] 7.2% | [5] -4.55% | [6] 1.5%

O=c1ccccc2cccc(O)c12
inactive: [1] 8.25% | [2] 0.2% | [3] -1.35% | [4] -17.4% | [5] 8.15% | [6] 10.3%

Cc1cnc(NCCCCCCNc2ncc(C)c(-c3ccccc3O)n2)nc1-c1ccccc1O
inactive: [1] 13.1% | [2] -4.55% | [3] -26.5% | [4] 4% | [5] 0.35% | [6] 4.5%

O=C(CCBr)OCc1ccccc1
inactive: [1] -12.5% | [2] -7.45% | [3] 1.1% | [4] -20.8% | [5] -26.2% | [6] 25%

N#C/C(=C\c1ccccc1[N+](=O)[O-])C(=O)O
inactive: [1] 36.5% | [2] 0.45% | [3] 23.2% | [4] 16.9% | [5] -19% | [6] 3.7%

[N-]=[N+]=NC1(Cc2ccccc2)C(=O)c2cccc3c2N(CCC3)C1=O (stereo unspecified)
inactive: [1] 4.25% | [2] 8.55% | [3] -0.65% | [4] 16.2% | [5] 25.7% | [6] -11.2%

COc1ccc2c(c1)CCCN2C(=N)c1ccc([N+](=O)[O-])cc1
inactive: [1] -24.5% | [2] -4.1% | [3] -9.95% | [4] -52.9% | [5] 22.6% | [6] -11.5%

Cc1ccc(C(C)C)cc1O
inactive: [1] 17.6% | [2] 9.5% | [3] 19.1% | [4] 27% | [5] 13.7% | [6] 32.4%

c1ccc2c(c1)NCCOCCNc1ccccc1OCCNCCO2
inactive: [1] -1.5% | [2] 36.5% | [3] 14.1% | [4] -4.1% | [5] 30.1% | [6] 6.75%

CC(C)C(=O)CC(c1ccc(Cl)cc1)N1N=C(C(C)C)CC1c1ccc(Cl)cc1 (stereo unspecified)
inactive: [1] 8.05% | [2] 15.2% | [3] 6.95% | [4] -27.4% | [5] 40% | [6] 14.4%

NC(CCC(=O)Nc1cccc2ccccc12)C(=O)O (stereo unspecified)
inactive: [1] 27.6% | [2] 1.65% | [3] 16.5% | [4] 12.4% | [5] 17.2% | [6] -3.15%

CC1(C)CC(=O)C(C=NC(=O)c2ccncc2)=C(O)C1
inactive: [1] -25.1% | [2] 19.7% | [3] -3.55% | [4] -3.8% | [5] 14.9% | [6] -40.4%

[O-][n+]1c2ccccc2nn1-c1ccccc1
inactive: [1] -9.1% | [2] -4.25% | [3] -2.65% | [4] -21.4% | [5] -7.2% | [6] -13.8%

O=C(O)C(O)C(O)C(O)C(O)C(=O)O.[Cu+2] (stereo unspecified)
inactive: [1] 1.2% | [2] -6.15% | [3] 2.25% | [4] 0% | [5] -4.4% | [6] 15.2%

COc1cc(CC2c3cc(OC)c(OC)cc3CCN2C)ccc1O (stereo unspecified)
inactive: [1] -22.3% | [2] -17.9% | [3] -5.75% | [4] -9.2% | [5] -15.6% | [6] -3.35%

COc1ccc(CCCNC(=O)c2cc(OC)c(OC)cc2CCO)cc1OC
inactive: [1] 18.9% | [2] 15.1% | [3] -45.5% | [4] -9.6% | [5] -31.2% | [6] -11.8%
